Assay outcomes (PubChem)
Hits are enriched below; roughly 8.9% of the tested compounds scored in any of these assays.
Htt clearance = compounds clearing mutant huntingtin protein; HeLa Exon1htt(103Q)mCFP, aggregate imaging; zero = plate's median compound well; inhibition, % at 1.5 µM; 47,000 tested, 0.42% active;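 active = inhibition of aggregate fluorescence above about 70%, also judged a hit by eye on the cell image, limit read from the data, passing the limit was not always enough; inconclusive = no rule stated for this call; inactive = not judged a hit on image review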;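 also: cells exposed to compound for three days before fixation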
WNV NS2B-NS3 inh = blocks West Nile virus NS2B-NS3 protease activity; P06935; WNV NS2B-NS3 protease, fluorogenic substrate Ex360/Em465; active compounds read low; z-score (no concentration beside the values); 65,000 tested, 0.18% active; in the data active = z-score below about -3
Target sequence (P06935 1371-1501 limits assumed): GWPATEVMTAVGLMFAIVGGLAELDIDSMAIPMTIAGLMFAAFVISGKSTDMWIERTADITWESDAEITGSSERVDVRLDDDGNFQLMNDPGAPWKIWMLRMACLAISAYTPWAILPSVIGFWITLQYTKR
Target sequence (P06935 1502-1679 limits assumed): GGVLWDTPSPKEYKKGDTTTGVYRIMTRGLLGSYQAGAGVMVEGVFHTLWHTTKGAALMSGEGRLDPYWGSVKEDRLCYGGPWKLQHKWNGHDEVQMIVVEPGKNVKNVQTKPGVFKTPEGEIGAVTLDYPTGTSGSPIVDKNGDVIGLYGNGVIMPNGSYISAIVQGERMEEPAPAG
D1 allo mod = allosterically modulates the human D1 dopamine receptor; 58,000 tested, 5.9% active; AID 641; P21728; B-score at 10 µM; HEK293 D1, CRE-luciferase, dopamine EC30 potentiation; actives deviate in either direction;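 active = luminescence count or its row- and column-corrected plate score outside the 99.7% band of the plate's sample wells, on either side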
M1 ag = agonists of M1 muscarinic receptor; AID 626; B-score at 10 µM; 64,000 tested, 3% active; CHO-M1 cells, Fluo-4 calcium fluorescence, agonist mode; active compounds read high;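 active = fluorescence rise, raw or as B-score row- and column-corrected plate score, outside the 99.7% band of its plate's samples, either direction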
M1 antagonist = antagonists of rat M1 muscarinic receptor | P08482 | CHO-M1 cells, Fluo-4 calcium, ACh EC80 antagonist mode; active compounds read low | B-score at 10 µM | 64,000 tested, 3.4% active | AID 628;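 active = calcium fluorescence response, raw or row-and-column corrected B-score, differing from the plate sample mean either way at a set confidence level, mostly lower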
D1 mod confirm = D1 receptor (human) allosteric modulation, confirmed; shares compounds with D1 allo mod; HEK293 D1 CRE-luciferase, dopamine EC30 potentiation; active compounds read high; luminescence at 10 µM; 2,200 tested, 88% active;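 active = luminescence in either of two replicates above the same-plate mean plus 3 SD of the low-dose dopamine control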
D1 ag no DA = D1 (human) signaling in absence of dopamine; shares compounds with D1 allo mod; HEK293 D1 CRE-luciferase, luminescence, no dopamine; active compounds read high; luminescence at 10 µM; 1,900 tested, 0.8% active; in the data active = luminescence above about 3900
Isoprot counter = alters isoproterenol CRE-luciferase response in HEK293 cells; AID 647; HEK293 D1 CRE-luciferase, isoproterenol EC30 counter-screen; 2,200 tested, 63% active; calls only at 10 µM; shares compounds with D1 allo mod;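 active = luminescence in either replicate above plate mean of wells with a partly effective reference agonist dose plus 3 SD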;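 also: isoproterenol raises cAMP through native beta-adrenoceptor Gs so signal bypasses D1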
Large screens that a line does not name were inactive (follow-up assays come after a bar, where shown).

COC(=O)c1ccccc1NC(=O)CN1CCN(C(=O)c2ccco2)CC1	D1 allo mod 3.19 | D1 mod confirm inactive | D1 ag no DA inactive | Isoprot counter inactive
CCc1ccc2oc(=O)cc(CN3CCOCC3)c2c1	D1 allo mod 5.92 (no result: Htt clearance) | D1 mod confirm 13788 | D1 ag no DA inactive | Isoprot counter inactive
Cc1c(NC(=O)Cn2cnc3c(=O)n(C)c(=O)n(C)c32)cccc1-c1nc2ccccc2o1	none
CCOC(=O)C1=C(O)/C(=C\c2ccc(CNC(=O)C(=O)Nc3ccc(C)c(C)c3)o2)N=C1C	none (no result: WNV NS2B-NS3 inh, D1 allo mod, M1 ag, M1 antagonist)
COc1ccc(OC)c2c(C)cc(NCCN3CCOCC3)nc12	none (no result: Htt clearance)
N=c1c(C(=O)NC2CCCC2)cc2c(=O)n3ccccc3nc2n1C1CCCC1	none (no result: Htt clearance)
CC1(C)Cc2c(C#N)c(N3CCOCC3)nc(-c3ccccc3)c2CO1	none (no result: D1 allo mod)
COc1ccc(NC(=O)CNS(=O)(=O)c2cccc3nonc23)c(OC)c1	none (no result: Htt clearance, D1 allo mod)
Cc1cc(-c2ccccc2)nc2cc(C(=O)NCCCn3ccnc3)nn12	none (no result: Htt clearance)
Cc1ccc(Cn2ccc(=O)c(OCc3c(Cl)cccc3Cl)c2C)cc1	none (no result: WNV NS2B-NS3 inh, D1 allo mod, M1 ag, M1 antagonist)
CC1CC(=O)C2=C(C1)Nc1ccccc1N(C(=O)COc1ccccc1)C2c1ccco1 (stereo not given)	D1 allo mod 14.3 (no result: Htt clearance) | D1 mod confirm inactive | D1 ag no DA inactive | Isoprot counter inactive
CCOC(=O)C(C)n1cnc2c(cnn2-c2ccc(Cl)cc2)c1=O (stereo not given)	none (no result: Htt clearance, D1 allo mod)
COC(=O)c1ccc(C(=O)OC)c(NC(=O)c2ocnc2C)c1	none (no result: Htt clearance)
O=C(CSc1nc2ccccc2c(=O)n1CCCO)NCc1ccccc1	none (no result: Htt clearance)
COc1ccc(-c2ncc3ccccn23)cc1	none
CCOC(=O)Nc1ccc2c(c1)N(C(=O)CCN1CCN(CCO)CC1)c1ccccc1S2	none (no result: WNV NS2B-NS3 inh, D1 allo mod, M1 ag, M1 antagonist)
CC(=O)N1CCN(Cc2ccc(Br)s2)CC1	none (no result: Htt clearance)
Cn1nnnc1Sc1nc(-c2cccnc2)nc2ccccc12	none (no result: Htt clearance)
O=c1[nH]c2ccccc2n1Cc1ccc(Cl)cc1	none (no result: WNV NS2B-NS3 inh, D1 allo mod, M1 ag, M1 antagonist)
S=C(c1ccc(-c2ccc(Cl)c(Cl)c2)o1)N1CCOCC1	none (no result: Htt clearance)
NCCCCCc1nnc(SCc2ccccc2Cl)o1	none
CCCCc1cc2c(c(NC(C)=O)n1)c(=O)oc1ccccc12	D1 allo mod 15 | D1 mod confirm 14552 | D1 ag no DA inactive | Isoprot counter active
COc1ccc(-c2nn(C)c(=O)c3ccccc23)cc1CNC(=O)c1ccco1	D1 allo mod 4.51 (no result: Htt clearance) | D1 mod confirm 16184 | D1 ag no DA inactive | Isoprot counter active
CC(C)OC(=O)CSc1nnc(-c2cnccn2)n1-c1ccc(Cl)cc1	D1 allo mod 3.4 | D1 mod confirm 11484 | D1 ag no DA inactive | Isoprot counter inactive
Cc1nc(-c2ccc(S(=O)(=O)N3CCCCCC3)cc2)cs1	D1 allo mod 2.7 (no result: Htt clearance) | D1 mod confirm 8332 | D1 ag no DA inactive | Isoprot counter inactive
c1ccc(N=P(c2nc3ccccc3o2)(N2CCOCC2)N2CCOCC2)cc1	none
CCOC(=O)c1c(N)nn(C(=O)CC)c1-c1ccccc1	D1 allo mod 13 (no result: Htt clearance) | D1 mod confirm 17424 | D1 ag no DA inactive | Isoprot counter active
Cn1c(=O)oc2cc(S(=O)(=O)Nc3cccc(F)c3)ccc21	none (no result: Htt clearance, D1 allo mod)
O=C(CSc1nc2c(c(=O)n1-c1ccc(Cl)cc1)SCC2)NCc1ccco1	none (no result: Htt clearance, D1 allo mod)
[O-][n+]1c2ccc3nonc3c2nn1-c1ccccc1Cl	none (no result: Htt clearance)
Cc1cc2n(n1)C(c1ccc(N(C)C)cc1)Nc1ccccc1-2 (stereo not given)	none (no result: Htt clearance)
CCC(=O)Nc1sc2c(c1C#N)CC(C)(C)NC2(C)C	D1 allo mod 6.36 (no result: Htt clearance) | D1 mod confirm inactive | D1 ag no DA inactive | Isoprot counter inactive
CCOC(=O)N=S(=O)(Oc1ccc([N+](=O)[O-])cc1)c1ccc(Cl)cc1 (stereo not given)	none (no result: WNV NS2B-NS3 inh, D1 allo mod, M1 ag, M1 antagonist)
O=C(NC1=NCCS1)C12CC3CC(C1)CC(C(=O)NC1=NCCS1)(C3)C2	none
CCOC(=O)c1c(N)nn(C(=O)C(C)C)c1-c1ccccc1	D1 allo mod 6.8 (no result: Htt clearance) | D1 mod confirm 18276 | D1 ag no DA inactive | Isoprot counter active
CCN(CCO)C(=O)C(c1ccccc1)c1ccccc1	none (no result: WNV NS2B-NS3 inh, D1 allo mod, M1 ag, M1 antagonist)
Cc1cc2n(n1)C(c1ccc3c(c1)OCO3)Nc1ccccc1-2 (stereo not given)	D1 allo mod 11 (no result: Htt clearance) | D1 mod confirm 17556 | Isoprot counter active
COC(=O)c1ccccc1NC(=O)CN1CCC(NC(=O)c2ccccc2C)CC1	D1 allo mod 4.22 | D1 mod confirm 9492 | D1 ag no DA inactive | Isoprot counter active
CSc1nnc2c(n1)OC(c1ccc(C(=O)O)cc1)N(C(C)=O)c1ccccc1-2 (stereo not given)	none
CC(C)Oc1ccc(C(=O)N(CN2CCCC2=O)c2ccc(F)cc2)cc1	D1 allo mod 4.5 | D1 mod confirm inactive | D1 ag no DA inactive | Isoprot counter inactive
COCCn1c(CN2CCN(c3ccc(OC)cc3)CC2)nc2c1c(=O)n(C)c(=O)n2C	none (no result: Htt clearance)
O=C(c1ccc(-c2ccccc2)cc1)N1CCCC1	none
CCC(=O)Nc1nnc(C(C)(C)C)s1	none (no result: WNV NS2B-NS3 inh, D1 allo mod, M1 ag, M1 antagonist)
CCOc1cc(-c2noc(CCC(=O)Nc3cccnc3)n2)ccc1OC	D1 allo mod 18 (no result: Htt clearance, M1 ag, M1 antagonist) | D1 mod confirm 17716 | D1 ag no DA inactive | Isoprot counter active
CC(=O)Nc1cccc(Oc2cc(C#N)c(C#N)cc2N2CCCCCC2)c1	D1 allo mod 9.1 (no result: Htt clearance) | D1 mod confirm 11784 | Isoprot counter active
CCCNC(=O)N1CCN(c2ncccn2)CC1	none
CCOc1ncccc1C(=O)Oc1ccc2c(c1)OCO2	D1 allo mod 3.17 | D1 mod confirm 8328 | D1 ag no DA inactive | Isoprot counter active
CCN(CC)S(=O)(=O)c1csc(C(=O)NCc2ccccc2)c1	none (no result: Htt clearance, D1 allo mod)
C/C=C/Cn1c(SCCCc2ccccc2)nc2c1c(=O)[nH]c(=O)n2C	D1 allo mod 6.29 (no result: Htt clearance) | D1 mod confirm 8184 | D1 ag no DA inactive | Isoprot counter inactive
COc1ccc(CCNc2nnc(Sc3nnnn3-c3ccccc3)s2)cc1OC	D1 allo mod 5.3 | D1 mod confirm 10264 | D1 ag no DA inactive | Isoprot counter inactive
CCOc1ccc(NC(=O)N(CCN(C)C)C(C)c2ccncc2)cc1 (stereo not given)	none
COc1ccc2nc(SCC(=O)N3CCCCCC3)c(C#N)cc2c1	D1 allo mod 3.54 | D1 mod confirm 10688 | D1 ag no DA inactive | Isoprot counter inactive
O=C(O)c1ccccc1SC1CC(=O)N(C2CCCCC2)C1=O (stereo not given)	D1 allo mod 3.9 (no result: Htt clearance) | D1 mod confirm inactive | D1 ag no DA inactive | Isoprot counter inactive
